Data: PubChem BioAssay (EPA / NIEHS)
Records with an inconclusive call do not appear. Activity calls are given as the source filed them. How the source made its calls, unless noted: active means hit-call score of the fitted dose curve at least 0.9, where 1 is the maximum; inactive means score below 0.9.

Assays:
[1] = ACEA_ER_80hr: ACEA Biosciences xCELLigence Real-Time Cell Analysis on Estrogen Receptor Agonism for Proliferation (AID 2282667; active means hit-call score of the fitted dose curve at least 0.9, where 1 is the maximum); conditions: T47D proliferation, impedance (xCELLigence), 80 h
Outline: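 Impedance readout (RT-CES) of T47D proliferation at 80 h post-dose; gain of signal vs DMSO baseline. Compounds: 8 conc, 1:4 serial, top 100 uM final, ≤0.5% DMSO; biological duplicate.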

[2] = APR_HepG2_CellCycleArrest_24hr: Apredica 24-hour HepG2 Assay for Cell Cycle Arrest (AID 2282905); conditions: imaging, actives raise or lower the signal;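 further: cell cycle arrest scored as ratio of 2N to 4N nuclear DNA content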
Outline: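 Readout: Hoechst 33342 nuclear DNA content by high-content fluorescent imaging, six images/well, 20x. Human HepG2 liver cells, 24 hr compound exposure, 0.39–200 uM, final DMSO 0.5% v/v. Gain or loss fitted relative to DMSO baseline.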

[3] = APR_HepG2_NuclearSize_24hr: Apredica 24-hour HepG2 Assay for Nuclear Size (AID 2282907); conditions: high-content imaging, actives raise or lower the signal
Outline: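 Read-out: nuclear diameter from Hoechst 33342 (2 ug/mL) imaging of fixed HepG2 cells, 20x, six fields/well. Compounds ran at 0.39–200 uM for 24 hr, 0.5% DMSO final. Gain or loss was fitted bidirectionally relative to the DMSO baseline.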

[4] = APR_HepG2_CellLoss_24hr: Apredica 24-hour HepG2 Assay for Cell Loss (AID 2282908); conditions: high-content imaging;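 on AC50: fit in both directions so a hit may be cell loss or gain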
Outline: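 Read-out: Hoechst 33342-stained nuclei counted by automated fluorescence imaging after formaldehyde fixation and Triton permeabilization. Ten concentrations, 0.39 to 200 uM, duplicate wells, 0.5% DMSO final. Gain or loss of signal fitted relative to DMSO baseline.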

[5] = APR_HepG2_MicrotubuleCSK_24hr: Apredica 24-hour HepG2 Assay for Microtubule CSK Stabilty (AID 2282909); conditions: HepG2 microtubule cytoskeleton imaging, actives raise or lower the signal
Outline: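 Read-out: alpha-tubulin immunofluorescence intensity by automated high-content imaging of fixed HepG2 cells after 24 h compound treatment. Ten concentrations, 0.39 to 200 uM, in duplicate; DMSO 0.5% v/v. Taxol positive control; DMSO-normalized bidirectional curve fitting.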

[6] = APR_HepG2_MitoticArrest_24hr: Apredica 24-hour HepG2 Assay for Mitotic Arrest (AID 2282910); conditions: high-content imaging, actives raise or lower the signal
Outline: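 Treatment lasted 24 hr in the human HepG2 line at 0.39–200 uM, solvent held at 0.5% DMSO. Fixed cells were stained with Hoechst 33342 and anti-phospho-histone H3, imaged at 20x, and analysed by gain- or loss-of-signal fitting against DMSO.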

[7] = APR_HepG2_MitoMembPot_24hr: Apredica 24-hour HepG2 Assay for Mitochondrial Membrane Potential (AID 2282911); conditions: imaging, actives raise or lower the signal
Outline: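 HepG2, 24 hr dosing, 10 concentrations 0.39–200 uM, 0.5% DMSO final. Live-cell MitoTracker Red CMXRos 250 nM 30 min, then 3.7% formaldehyde fix. HCS fluorescence imaging, 20x; bidirectional fit vs DMSO baseline.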

[8] = APR_HepG2_MitoMass_24hr: Apredica 24-hour HepG2 Assay for Mitochondrial Mass (AID 2282912); conditions: high-content imaging, actives raise or lower the signal
Outline: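 HepG2, 24 hr dosing, 10 concentrations 0.39–200 uM in duplicate, DMSO 0.5% final. MitoTracker Red CMXRos 250 nM, 30 min pre-fix; 3.7% formaldehyde fix. Imaging-based fluorescence intensity; gain/loss fit vs DMSO baseline.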

[9] = APR_HepG2_p53Act_24hr: Apredica 24-hour HepG2 Assay for p53 Activation (AID 2282913); conditions: high-content imaging, actives raise or lower the signal;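 further: p53 protein immunofluorescence averaged per cell in HepG2 with Hoechst nuclei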
Outline: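 Read-out: Cy5 immunofluorescence for p53 in fixed, permeabilized HepG2, imaged by HCS with Hoechst-defined nuclei. Dosing was 24 hr at 0.39–200 uM in 0.5% DMSO. Curves were fitted bidirectionally relative to DMSO.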

[10] = APR_HepG2_CellCycleArrest_72hr: Apredica 72-hour HepG2 Assay for Cell Cycle Arrest (AID 2282914); conditions: high-content imaging, actives raise or lower the signal
Outline: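 HepG2, 72 hr exposure, 10-point 0.39–200 uM, duplicate, 0.5% DMSO final. Fix 3.7% formaldehyde 30 min RT, Triton X-100 0.5%, Hoechst 33342 2 ug/mL. ArrayScan 20x, six fields/well; DNA content per nucleus; bidirectional fit vs DMSO.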

| Structure (SMILES) | AC50 [1] | outcome [2] | outcome [3] | AC50 [4] | outcome [5] | AC50 [6] | AC50 [7] | outcome [8] | outcome [9] | AC50 [10] | outcome [1] | outcome [4] | outcome [6] | outcome [7] | outcome [10] | AC50 [2] | AC50 [9] |
| --- | --- | --- | --- | --- | --- | --- | --- | --- | --- | --- | --- | --- | --- | --- | --- | --- | --- |
| Oc1ccc2ccccc2c1N=Nc1ccccc1 | 6.47 µM (active) | inactive | inactive | 34 µM (active) | inactive | 27.1 µM (active) | 0.0816 µM (active) | inactive | inactive | 0.813 µM (active) |  |  |  |  |  |  |  |
| COC(=O)c1ccc(O)cc1 |  | inactive | inactive |  | inactive |  |  | inactive | inactive |  | inactive | inactive | inactive | inactive | inactive |  |  |
| NC(=O)Cn1c(=O)cc(CCN2CCN(c3nccc4sccc34)CC2)c2ccc(F)cc21 |  | inactive | inactive |  | inactive |  |  | inactive | inactive |  | inactive | inactive | inactive | inactive | inactive |  |  |
| Cc1c(C(=O)O)c(O)cc2c1C(=O)c1c(O)c([C@@H]3O[C@H](CO)[C@@H](O)[C@H](O)[C@H]3O)c(O)c(O)c1C2=O |  | inactive | inactive |  | inactive |  |  | inactive | inactive |  | inactive | inactive | inactive | inactive | inactive |  |  |
| CN[C@H]1CC[C@@H](c2ccc(Cl)c(Cl)c2)c2ccc(S(N)(=O)=O)cc21 |  | inactive | inactive | 15.1 µM (active) | inactive |  |  | inactive | inactive |  | inactive |  | inactive | inactive | inactive |  |  |
| CCCCCCCC=O |  | inactive | inactive |  | inactive |  |  | inactive | inactive |  | inactive | inactive | inactive | inactive | inactive |  |  |
| C=CCc1ccc(O)c(OC)c1 |  | inactive | inactive |  | inactive |  |  | inactive | inactive |  | inactive | inactive | inactive | inactive | inactive |  |  |
| NCC1(Cc2noc(=O)[nH]2)CCCCC1 |  | inactive | inactive |  | inactive |  |  | inactive | inactive |  | inactive | inactive | inactive | inactive | inactive |  |  |
| Cc1cccc(C)c1O |  | inactive | inactive |  | inactive |  |  | inactive | inactive |  | inactive | inactive | inactive | inactive | inactive |  |  |
| C1CCC(SSC2CCCCC2)CC1 |  |  | inactive | 77.9 µM (active) | inactive |  |  | inactive |  | 62 µM (active) | inactive |  | inactive | inactive |  | 72.3 µM (active) | 88.4 µM (active) |
| Cc1cccc(Nc2cc(Cl)nc(SCC(=O)O)n2)c1C |  | inactive | inactive |  | inactive |  |  | inactive | inactive |  | inactive | inactive | inactive | inactive | inactive |  |  |
| CCCCCCCCCCCCCCCCCC(=O)O | 2.04 µM (active) | inactive | inactive |  | inactive |  |  | inactive | inactive |  |  | inactive | inactive | inactive | inactive |  |  |
| Cc1ccc(C(C)C)c(O)c1 |  | inactive | inactive |  | inactive |  |  | inactive | inactive |  | inactive | inactive | inactive | inactive | inactive |  |  |
| CC(=O)C(C)=CC1C(C)=CCCC1(C)C (stereo not given) |  | inactive | inactive |  | inactive |  |  | inactive | inactive |  | inactive | inactive | inactive | inactive | inactive |  |  |
| Cc1ccccc1Cl |  | inactive | inactive |  | inactive |  |  | inactive | inactive |  | inactive | inactive | inactive | inactive | inactive |  |  |
| CCCCN(CCCC)CCCC |  | inactive | inactive |  | inactive |  |  | inactive | inactive |  | inactive | inactive | inactive | inactive | inactive |  |  |
| CC(=O)Oc1ccccc1C(=O)O |  | inactive | inactive |  | inactive |  |  | inactive | inactive |  | inactive | inactive | inactive | inactive | inactive |  |  |
| COc1cc(/C=C/C(=O)CC(=O)/C=C/c2ccc(O)c(OC)c2)ccc1O |  | inactive | inactive | 38 µM (active) | inactive | 56.1 µM (active) | 48 µM (active) | inactive |  |  | inactive |  |  |  | inactive |  | 84.6 µM (active) |
| C[C@]12C=CC(=O)C=C1CC[C@@H]1[C@@H]2C(=O)C[C@@]2(C)[C@H]1CC[C@]2(O)C(=O)CO | 14.8 µM (active) | inactive | inactive |  | inactive |  |  | inactive | inactive |  |  | inactive | inactive | inactive | inactive |  |  |
| CCCCCCC(=O)OCC |  | inactive | inactive |  | inactive |  |  | inactive | inactive |  | inactive | inactive | inactive | inactive | inactive |  |  |
| CC(=O)OC/C=C(\C)CCC=C(C)C |  | inactive | inactive |  | inactive |  |  | inactive | inactive |  | inactive | inactive | inactive | inactive | inactive |  |  |
| CCCCc1ccc2c(n1)[C@@H](c1ccc(OC)cc1C[C@H](C)C(=O)O)[C@H](C(=O)O)[C@H]2c1ccc2c(c1)OCO2 |  | inactive | inactive |  | inactive |  |  | inactive | inactive |  | inactive | inactive | inactive | inactive | inactive |  |  |
